Compounds without any hit were thinned out: in the full panel of roughly 83,000, 20% have a hit.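 48-hour exposure, single concentration, 96-well plates; percent growth endpoint where 0 means no net growth. Active: below 10.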 Unmarked numbers belong to inactive results. The source made the active and inactive calls.

The subject of this assay is MDA-MB-468 breast. Nature of the assay: NCI-60 one-dose screen, 48 h (100 = growth as untreated, 0 = no growth, -100 = all killed). The note with it: 10 µM unless noted.
As to `CC(Nc1c(C#N)cnc2ccc(-c3cnc(N)nc3)cc12)c1ccccc1` (configuration not stated), the growth was -9.18% (active).

In the case of `Cc1c(C)c2c(c(C)c1NC(=O)CCCCCCC(=O)O)CCC(C)(CCCC(C)CCCC(C)CCCC(C)C)O2` (configuration not stated), the growth was 90.1%.

For the compound `CCn1cc(-c2[nH]c(=S)ncc2-c2ccc(Cl)cc2)c(-c2ccc(Br)cc2)n1`, the growth is 121%.

Turning to `CC/C=C\CCC/C=C1/C(=O)C=C[C@@H]1C/C=C\CCCC(=O)O`, the growth was 76.1%.

As to `CN(C)CC1CCCCCC(CN(C)C)C1=O` (configuration not stated), the growth is 15.3%.

For the compound `N#C/C(=N\Nc1ccccc1)C(=O)Nc1cc(-c2ccccc2)nn1-c1ccccc1`, the growth is -3.2% (active).

`CC(C)CCC[C@@H](C)[C@H]1CCC2C3=CCn4c(=O)ccc(=O)n4C3CC[C@@]21C` (some centres not stated): the growth is -49% (active).

As to `NC(N)=NC(N)=Nc1cc2ccccc2c2ccccc12`, the growth was -14.2% (active).

Regarding `CN1CCN(Cc2ccc3c(NNC(=O)c4ccccc4)nc4cc(F)ccc4n23)CC1`, the growth was -12.5% (active).

As to `COc1cc(Nc2ncc3c(n2)-c2ccc(Cl)cc2C(c2c(F)cccc2OC)=NC3)ccc1C(=O)O`, the growth was 61.9%.

In the case of `O=c1[nH]c(-c2cn(-c3ccc(Cl)cc3)nn2)nc2ccccc12`, the growth is 77.1%.

`O=C(CNS(=O)(=O)Cc1ccccc1)NNc1ccccc1`: the growth is 79.4%.

Take `C/C(=C\CCc1ccoc1)CC/C=C(\C)CCCN1CCC(CO)CC1`: the growth is 14.5%.

Turning to `COc1ccc(-c2nn(-c3ccccc3)cc2/C=C2\SC(=O)NC2=O)cc1`, the growth is 107%.

Consider `CC(C)(C)N1CCC1CN` (configuration not stated), for which the growth is 97.2%.

For `C/C=C(/C)C(=O)O[C@@H]1CC(C)(C)CC2C34OC(=O)[C@@]21CC[C@@]3(C)[C@]1(C)CCC2C(C)(C)C(=O)CC[C@]2(C)C1C[C@@H]4O` (some centres not stated), the growth is 13.1%.

As for `C#CC[C@@H]1C[C@]2(C)[C@H]3CC[C@@H]4[C@H]5C(C(=C)C)CC[C@]5(C(=O)NCCCN5CCN(CCCN)CC5)CC[C@@]4(C)[C@]3(C)CC[C@H]2C(C)(C)[C@H]1OC(C)=O` (some centres not stated), the growth is -76.5% (active).

On to `CCc1cccc(Sc2cc(C(=O)N3Cc4ccc(OCCN(C)C)cc4C3)ccc2O)c1`, for which the growth is 30.6%.

For `Cn1c(/C=C/[N+](=O)[O-])cc2ccccc21`, the growth is -36.6% (active).

Consider `C=C(C)[C@@H]1CC[C@]2(C(=O)OC)CC[C@]3(C)[C@H](CC[C@@H]4[C@@]5(C)C/C(=C/c6ccc(OC)cc6)C(=O)C(C)(C)[C@@H]5CC[C@]43C)[C@@H]12`, for which the growth is 76%.

With `CC(=O)C(C(C)=O)c1nc2sc3cc(Cl)ccc3n2c(=N)c1C#N`, the growth is 41.7%.

On to `CCOC(=O)c1cc(C(=O)c2cc(OC)cc(OC)c2)n2ccccc12`, for which the growth was 30.2%.

Consider `CCCC1OC(c2ccco2)OCC1CC` (configuration not stated), for which the growth was 118%.

Regarding `O=C1OCC2=C1C(c1ccc3c(c1)OCO3)CC(=O)N2c1cccc(Cl)c1` (configuration not stated), the growth was 88.1%.

For the compound `O=C(O)c1ccc(NC(=O)c2ccc(Nc3ccnc(C(F)(F)F)c3)cc2)cc1`, the growth is 99.8%.

Turning to `O=c1[nH]c(=S)[nH]n1C(=S)n1[nH]c(=S)[nH]c1=O`, the growth was 92.5%.

Consider `COc1ccc(/C(C)=C(\c2ccc(Cl)cc2)c2ccc(OCCN3CCCC3)cc2)cc1F`, for which the growth was 37.5%.
